According to PubChem BioAssay (NCI):
About 83,000 compounds went through this panel and 20% of them were active in at least one assay; those are over-represented in the sample as a whole.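 Step 1: grow cells in 96-well plates. Step 2: add test compound at a single concentration. Step 3: incubate 48 h. Step 4: record percent growth.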

How the values were obtained:
Assay in all cases: NCI-60 one-dose screen, 48 h (100 = growth as untreated, 0 = no growth, -100 = all killed)
Details in all cases: 10 µM; active means growth percent below 10; inactive means the rest
[1] = system: NCI-H23 lung
[2] = system: NCI-H226 lung
[3] = system: NCI-H322M lung
[4] = system: HOP-62 NSCLC
[5] = system: NCI-H460 lung
[6] = system: HOP-92 NSCLC
[7] = system: NCI-H522 lung
[8] = system: A549/ATCC NSCLC
[9] = system: 786-0 renal
[10] = system: DU-145 prostate
[11] = system: K-562 leukemia
[12] = system: MALME-3M melanoma
[13] = system: MDA-MB-231 breast
[14] = system: RXF 393 renal
[15] = system: SF-268 CNS
[16] = system: SF-295 CNS
[17] = system: SF-539 CNS
[18] = system: UACC-257 melanoma
[19] = system: M14 melanoma
[20] = system: COLO 205 colon

Measured: growth

C/C(=C\c1cc(Cl)ccc1OCC(=O)O)[N+](=O)[O-]
inactive: [1] 96.2% | [2] 108% | [3] 118% | [4] 103% | [5] 123% | [6] 101% | [7] 75.6% | [8] 92% | [9] 117% | [10] 108% | [11] 105% | [12] 127% | [13] 123% | [14] 134% | [15] 103% | [16] 108% | [17] 109% | [18] 102% | [19] 103%

NC(=O)c1ccc(N=C(N)N=C(N)N)cc1
inactive: [1] 102% | [2] 84.1% | [3] 90.6% | [4] 87.2% | [5] 104% | [6] 83.2% | [7] 103% | [9] 96.4% | [20] 115% | [10] 107% | [11] 97.6% | [12] 93.1% | [13] 106% | [14] 89.6% | [15] 94.7% | [16] 96.8% | [17] 96.8% | [19] 110%

CCOC(=O)C(CCC(C)C)C(=O)OCC
inactive: [1] 103% | [2] 98.2% | [3] 112% | [4] 105% | [5] 106% | [6] 93.6% | [8] 102% | [9] 113% | [20] 110% | [10] 107% | [11] 103% | [12] 108% | [13] 109% | [14] 110% | [15] 92.5% | [16] 102% | [17] 107% | [18] 97.5%

CN(C)c1ccc(CNC(C(=O)c2ccccc2)c2ccccc2)cc1 (stereo not given)
inactive: [1] 98.5% | [2] 101% | [3] 92.8% | [4] 75.5% | [5] 110% | [6] 78.9% | [7] 85.4% | [9] 109% | [20] 113% | [11] 94.8% | [12] 94.2% | [13] 107% | [15] 96.9% | [16] 98.1% | [17] 111% | [18] 94.9% | [19] 114%

Cc1ccc(O)c(C(=O)c2ccccc2)c1
inactive: [1] 98.4% | [2] 104% | [3] 138% | [4] 114% | [5] 113% | [6] 93.8% | [8] 95.9% | [9] 111% | [20] 113% | [10] 112% | [11] 122% | [12] 130% | [13] 90.6% | [14] 110% | [15] 101% | [16] 106% | [17] 101% | [18] 96.4% | [19] 95.8%

NC(=S)CN1CCOCC1
inactive: [1] 106% | [2] 114% | [3] 91.6% | [4] 118% | [5] 105% | [6] 91.9% | [7] 97.9% | [8] 110% | [20] 118% | [10] 107% | [11] 97.7% | [12] 110% | [13] 106% | [14] 115% | [15] 102% | [16] 131% | [17] 111% | [18] 117% | [19] 120%

CN1C(=O)CN2CCc3ccccc3C2c2cc(Cl)ccc21 (stereo not given)
inactive: [1] 87.1% | [2] 60.8% | [3] 93.4% | [4] 79.8% | [5] 97.5% | [6] 77.2% | [7] 75.7% | [9] 97.4% | [20] 110% | [10] 119% | [11] 92.6% | [12] 94.3% | [13] 93.6% | [14] 93.7% | [15] 103% | [16] 105% | [17] 89.4% | [18] 112% | [19] 97.2%

N#CC(=Nc1cccc(F)c1)C1=C(O)c2ccccc2C1=O
inactive: [1] 94.8% | [2] 79.6% | [3] 96.3% | [4] 88.4% | [5] 102% | [6] 63.8% | [8] 95.6% | [9] 97.5% | [20] 96% | [10] 105% | [11] 84.4% | [12] 87.1% | [13] 84.5% | [14] 88.9% | [15] 96.5% | [16] 82% | [17] 95.6% | [19] 98.2%

O=C(NCCNC(=O)c1ccc(Cl)cc1Cl)c1ccc(Cl)cc1Cl
inactive: [1] 114% | [2] 101% | [3] 113% | [4] 87.6% | [5] 105% | [6] 71.8% | [8] 104% | [9] 107% | [20] 129% | [10] 114% | [11] 107% | [12] 112% | [13] 91.8% | [14] 95% | [15] 99.1% | [16] 82.7% | [17] 96.5% | [19] 105%
